This is part of a sample that, as a whole, favours compounds with a hit. Of some 83,000 tested, about 20% had one in any assay.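 Percent growth is the endpoint: 0 to 100 indicates growth inhibition (40 means 60% inhibition), 0 means no net growth, and negative values indicate cell death.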 A number with no mark means an inactive call. Calls of active or inactive are those of the source.
These molecules were tested on NCI-H23 lung (assay: NCI-60 one-dose screen, 48 h (100 = growth as untreated, 0 = no growth, -100 = all killed)). Details: 10 µM unless noted.
Procedure: Growth inhibition of the NCI-H23 human Non-Small Cell Lung tumor cell line is measured as a screen for anti-cancer activity. Cells are grown in 96 well plates and exposed to the test compound for 48 hours. Compounds are tested at a single concentration, which is 10^-5 M for most compounds. The reported endpoint is percent growth (GI% or GIPRCNT), where numbers from 0 - 100% represent growth inhibition, and numbers from -100% - 0 represent cell death. For example, a value of 40 represents 60% growth inhibition. A value of 0 means no net growth occurred over the course of the experiment. A value of -40 indicates 40% of cells at the beginning of the experiment died by the end of the experiment. A value of -100 means all cells are dead at the end of the experiment.
NCI-60 Human Tumor Cell Lines Screen was performed using the standard one-dose NCI protocol, which is described in more detail at https://dtp.cancer.gov/discovery_development/nci-60/default.htm.
Compounds with GIPRCNT values below 10 were considered active. Activity score was based on GIPRCNT using the following formula: […]
Score is 0 for GIPRCNT values of 100 or above, 50 for GIPRCNT values of 0, and 100 for GIPRCNT values of -100.

SMILES | growth
S=P(NC1CCCCC1)(N1CC1)N1CC1 | 110%
O=C(O)CC(Br)C(=O)CBr (stereo not given) | 108%
N#C[Se]CCCNS(=O)(=O)C1CC2C=CC1C2 (stereo not given) | -37.5% (active)
CC(/C=N/N=C(N)N)=N/N=C(N)N | 95.3%
Cc1cc(CCl)c(C)cc1CCl | 55.4%
CC1(C)CC2(CC(C)(C)c3cc(O)c(O)cc32)c2cc(O)c(O)cc21 | 108%
N#CC1c2ccccc2C=CN1C(=O)c1ccc(N(CCCl)CCCl)cc1 (stereo not given) | 89.3%
CCCCCN(CCCCC)CC(O)c1ccc(C)c(Cl)c1 (stereo not given) | 89.3%
NC(=O)C(Cl)Cl | 108%
COc1cc(NCCCCCN=C(N)N)c2ncccc2c1 | 4.89% (active)
OC1(c2ccc(Cl)cc2Cl)c2ccccc2C2=NCCN21 (stereo not given) | 88.5%
CO[C@@H]([CH2][Hg][S]C#N)[C@@H]([CH2][Hg][S]C#N)OC | 92.3%
Oc1ccc(Br)cc1CN1CCN(Cc2ccc(Cl)cc2)CC1 | 91.1%
CC1=C(SCCC(=O)OCC(=O)NCCC[Te]c2ccccc2)C(=O)c2ccccc2C1=O | -33.6% (active)
CC(C)CCC[C@@H](C)[C@H]1CC[C@H]2[C@@H]3CC=C4C[C@@H](OC(=O)Cc5ccc(N(CCCl)CCCl)cc5)CC[C@]4(C)[C@H]3CC[C@]12C | 107%
CC12CC[C@H](O)C=C1/C(=N/O)CC1C2CCC2(C)C1CC[C@@H]2O (stereo not given in full) | 103%
O=C(NCCNC(=O)c1ccc([As](O)O)cc1)c1ccc([As](O)O)cc1 | 93%
CC1COC(=O)C1 (stereo not given) | 104%
N#C[Se]CCN1C(=O)C2C(C1=O)[C@H]1C=C[C@@H]2S1 (stereo not given in full) | -11.7% (active)
NC(=O)SCC(=O)Nc1ccc([As](=O)(O)O)cc1 | 86.1%

SMILES | growth
Cc1ccc(C(=O)C2CN(C)CCC2(O)c2ccc(C)cc2)cc1 (stereo not given) | 103%
ClCCN(CCCl)c1nc(Cl)c(C2CC(c3ccc(Cl)cc3)=NN2c2cc(Cl)cc(Cl)c2)s1 (stereo not given) | 94.1%
ClCCN(CCCl)c1nc(Cl)c(C2CC(c3ccccc3)=NN2c2ccccc2)s1 (stereo not given) | 86.8%
CC(=O)C1CCC2C3CC=C4CC(OC(=O)Cc5ccc(N(CCCl)CCCl)cc5)CCC4(C)C3CCC12C (stereo not given) | 96.6%
Cc1ccccc1O | 105%
CNc1ccc(C(=O)CC(O)CCC(C)C2OC(=O)CC(O)CC(=O)CC(O)CC(O)CC(O)CC(O)CC3(O)CC(O)C(C(=O)OC)C(CC(O[C@@H]4O[C@H](C)[C@@H](O)[C@H](N)[C@@H]4O)/C=C/C=C/C=C/C=C/C=C/C=C/C=C/C2C)O3)cc1 (stereo not given in full) | -54.5% (active)
S=P(Nc1ccccc1)(Nc1ccccc1)c1ccccc1 | 92.5%
C[As](=O)(O)c1ccc(C(=O)O)cc1 | 110%
C[C@]12CCc3sc(-c4ccc(Cl)cc4)nc3C1=CC[C@@H]1[C@@H]2CC[C@]2(C)C(=O)CC[C@@H]12 | 71.3%
NS(=O)(=O)c1nc[nH]c1[N+](=O)[O-] | 99.8%
CC(C)(O)/C=C/C(=O)[C@](C)(O)[C@H]1[C@H](O)C[C@@]2(C)[C@@H]3CC=C4[C@@H](C=C(O)C(=O)C4(C)C)[C@]3(C)C(=O)C[C@]12C | -40.1% (active)
O=C1NC(=O)C(O)(C2(O)C(=O)NC(=O)NC2=O)C(=O)N1 | 103%
COc1ccc(/C=C(/C(=O)N2CCCC2)c2cc(OC)c(OC)c(OC)c2)cc1N | 41.7%
CCC(C)/C=C(C)/C=C/C(=O)c1c(O)c(-c2ccc(O)cc2)c[nH]c1=O (stereo not given) | 64.6%
C[C@]12C[C@H](O)[C@H]3[C@@H](CCC4=CC(=O)CC[C@@]43C)[C@@H]1CC[C@@H]2O | 103%
COP(=S)(OC)Oc1ccc(SC)c(C)c1 | 97.7%
C=CC(O)CN1CC1CC (stereo not given) | 99%
CCOCC1(CCc2ccccc2)C(=O)NC(=S)NC1=O | 94%
CC(C)Nc1ccc(Nc2ccccc2)cc1 | 31.3%
C[C@]12CCC(=O)CC1CC[C@@H]1C2CC[C@@]2(C)C1CC[C@@H]2OC(=O)CC[Se][Se]CCC(=O)O[C@H]1CCC2[C@@H]3CCC4CC(=O)CC[C@]4(C)C3CC[C@@]21C (stereo not given in full) | 102%
